Results filed as inconclusive are left out. Where a call stands in place of a potency, no number is given. Activity calls are given as the source filed them. The call rests on the fitted dose curve; in most records, active means well fitted curve in the direction sought with a large enough effect; inconclusive means small, poorly fitted or top-dose-only effect, or another doubt; inactive means no such curve, though single readings can be large; an effect the other way counts as inactive or inconclusive.
Legend:
[1] = molecular target: Aldehyde dehydrogenase, mitochondrial (Homo sapiens) (UniProt P05091); assay: qHTS for Inhibitors of the Aldehyde Dehydrogenase Family (ALDH2) Primary screen (AID 2061308); further: nearly all actives have a fitted effect of over 55% in size
[2] = molecular target: Retinaldehyde dehydrogenase 3 (Homo sapiens) (UniProt P47895); assay: qHTS for Inhibitors of the Aldehyde Dehydrogenase Family (ALDH1A3) Primary screen (AID 2061315)

Structure (SMILES) | Potency [1] | Potency [2]
COCc1nn2c(=O)cc(N3CCNCC3)nc2s1 | inactive | inactive
COc1cc(-c2nc(Nc3ccc(F)c(F)c3)c3ccccc3n2)c(F)cn1 | inactive | inactive
CCNC(=O)c1ccc(-c2ccc3ncnc(N4CCOCC4)c3c2)o1 | inactive | inactive

Source: PubChem BioAssay (NCATS)
